Assay [1] has as its target Cellular tumor antigen p53 (Homo sapiens) (UniProt P04637). In words: Primary qHTS for small molecule compounds that upregulate eGFP-tagged delta133p53alpha (in C-terminal) cells. (AID 2060324). Further: potency means the concentration at half of the fitted maximal effect. Particulars: NCI-H358 delta133p53alpha-eGFP (C-terminal tag), GFP fluorescence imaging, 24 h; series mostly up to 57.5 µM. The essentials: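 C-terminal eGFP-tagged delta133p53alpha NCI-H358 line; dox-induced (100 ng/ml, 24 h) then plated without dox; compounds pinned in titration, 24 h 37 °C/5% CO2; PFA fix, Hoechst nuclei; GFP by LSC.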

Assay [2] concerns the target Aldehyde dehydrogenase, mitochondrial (Homo sapiens) (UniProt P05091). In words: qHTS for Inhibitors of the Aldehyde Dehydrogenase Family (ALDH2) Validation screens (AID 2061302; active means well fitted inhibition curve with a large enough effect; title and protocol of this record describe different tests;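 further: plate controls were DMSO vehicle for no effect and maximal DPI positive control response for full effect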). Particulars: ALDH inhibition qHTS; series mostly up to 42.6 µM.
Assay [3] has as its target Retinaldehyde dehydrogenase 3 (Homo sapiens) (UniProt P47895). In words: qHTS for Inhibitors of the Aldehyde Dehydrogenase Family (ALDH1A3) Validation screen (AID 2061312). Further: on the % scale 0 is the no-effect control and ±100 the full control effect; nearly all actives have a fitted effect of over 45% in size. Particulars: ALDH1A3 enzyme inhibition qHTS validation, fluorescence; series mostly up to 42.4 µM.
Assay [4] concerns the target Aldehyde dehydrogenase, mitochondrial (Homo sapiens) (UniProt P05091). Description: qHTS for Inhibitors of the Aldehyde Dehydrogenase Family (ALDH2) Primary screen (AID 2061308).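 Further: plate controls were vehicle for no effect and reference inhibitor for full effect; nearly all actives have a fitted effect of over 55% in size.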 Conditions: ALDH2 enzyme inhibition qHTS, 1536-well; series mostly up to 56 µM.
The target in assay [5] is Retinaldehyde dehydrogenase 3 (Homo sapiens) (UniProt P47895). Description: qHTS for Inhibitors of the Aldehyde Dehydrogenase Family (ALDH1A3) Primary screen (AID 2061315).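 Further: plate controls were DMSO vehicle for no effect and reference inhibitor for full effect.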 Conditions: ALDH inhibition qHTS; series mostly up to 56 µM.
Assay [6] can be described thus: BET inhibitor-based combinations targeting novel dependencies in MECOM-rearranged (r) AML: OCI-AML3 cell line (AID 2202232). Further: nearly all actives have a fitted effect of over 35% in size. Further: potency means the concentration at half of the fitted maximal effect. Conditions: CellTiter-Glo luminescence, 48 h; Potency: OCI-AML3 viability; series mostly up to 46 µM. The method in brief:
(§1)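 500 cells/well; 11-pt dose curve; 48 h, standard incubator; CellTiter-Glo luminescence after 15 min RT; DMSO/empty-well normalization; AUC plus Z-AUC (mean-centered within each line).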

A short description of assay [7]: BET inhibitor-based combinations targeting novel dependencies in MECOM-rearranged (r) AML: MV-4-11 cell line (AID 2202233). Further: nearly all actives have a fitted effect of over 45% in size. Further: potency means the concentration at half of the fitted maximal effect. Particulars: MV-4-11 AML viability, CellTiter-Glo luminescence, 48 h; series mostly up to 46 µM. The essentials:
(§2)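 Cells were plated at 500 per well and exposed to each drug across an 11-point dose range for 48 hr at standard incubator conditions. Viability was read by CellTiter-Glo luminescence, and activity was expressed as AUC and per-cell-line Z-transformed AUC.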

Assay [8] can be described thus: BET inhibitor-based combinations targeting novel dependencies in MECOM-rearranged (r) AML: HNT-34 cell line (AID 2202234). Further: nearly all actives have a fitted effect of over 35% in size. Further: potency means the concentration at half of the fitted maximal effect. Particulars: HNT-34 AML viability, CellTiter-Glo luminescence, 48 h; series mostly up to 46 µM. The method in brief: as §2
Assay [9] in a line: BET inhibitor-based combinations targeting novel dependencies in MECOM-rearranged (r) AML: AML-191 cell line (AID 2202236; further: nearly all actives have a fitted effect of over 35% in size; further: potency means the concentration at half of the fitted maximal effect). Particulars: AML-191 viability, CellTiter-Glo luminescence, 48 h; series mostly up to 46 µM. The essentials:
as §1

Assay [10] can be described thus: BET inhibitor-based combinations targeting novel dependencies in MECOM-rearranged (r) AML: AML-194 cell line (AID 2202237;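 further: plate controls were vehicle wells for no effect and wells without cells for full effect; nearly all actives have a fitted effect of over 40% in size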). Particulars: AML-194 (MECOM-r AML) viability, CellTiter-Glo, 48 h; series mostly up to 46 µM. The essentials: as §1
A short description of assay [11]: BET inhibitor-based combinations targeting novel dependencies in MECOM-rearranged (r) AML: UCSD-AML1 cell line (AID 2202235). Further: nearly all actives have a fitted effect of over 40% in size. Further: potency means the concentration at half of the fitted maximal effect. Conditions: UCSD-AML1 AML cells viability, CellTiter-Glo, 48 h; series mostly up to 46 µM. The essentials:
as §2

Assay [12] is described as follows: BET inhibitor-based combinations targeting novel dependencies in MECOM-rearranged (r) AML: SET-2 cell line (AID 2202231). Further: nearly all actives have a fitted effect of over 35% in size. Further: potency means the concentration at half of the fitted maximal effect.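 On viability: plate controls were DMSO treated cells for no effect and wells without cells for full effect.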 Conditions: SET-2 AML cells viability, CellTiter-Glo luminescence, 48 h; viability: hits give low values, concentration not given here. The essentials:
as §1

The nature of assay [13]: qHTS for Inhibitors of the Aldehyde Dehydrogenase Family (ALDH1A2, ALDH1A3, ALDH2, ALDH3A1) (AID 2061307). Further: on the % scale 0 is the no-effect control and ±100 the full control effect; nearly all actives have a fitted effect of over 50% in size. Conditions: ALDH inhibition qHTS; series mostly up to 50.3 µM.
Assay [14] deals with Retinal dehydrogenase 2 (Homo sapiens) (UniProt O94788). Description: qHTS for Inhibitors of the Aldehyde Dehydrogenase Family (ALDH1A2) Confirmation screens (AID 2061314). Further: nearly all actives have a fitted effect of over 65% in size. Further: potency means the concentration at half of the fitted maximal effect. Particulars: ALDH1A2 enzyme inhibition qHTS confirmation; series mostly up to 45.9 µM.
For assay [15], the target named is Retinaldehyde dehydrogenase 3 (Homo sapiens) (UniProt P47895). Description: qHTS for Inhibitors of the Aldehyde Dehydrogenase Family (ALDH1A3) Confirmatory screens (AID 2061311). Further: on the % scale 0 is the no-effect control and ±100 the full control effect; nearly all actives have a fitted effect of over 60% in size. Particulars: ALDH inhibition qHTS; series mostly up to 46 µM.
The target in assay [16] is Aldehyde dehydrogenase 1A1 (Homo sapiens) (UniProt P00352). Description: qHTS for Inhibitors of the Aldehyde Dehydrogenase Family (ALDH1A1) Confirmatory screens (AID 2061316). Further: on the % scale 0 is the no-effect control and ±100 the full control effect; nearly all actives have a fitted effect of over 65% in size. Particulars: ALDH inhibition qHTS; series mostly up to 47.3 µM.
For assay [17], the target named is Aldehyde dehydrogenase, mitochondrial (Homo sapiens) (UniProt P05091). Description: qHTS for Inhibitors of the Aldehyde Dehydrogenase Family (ALDH2) Confirmatory screens (AID 2061303; active means well fitted inhibition curve with a large enough effect; title and protocol of this record describe different tests; further: on the % scale 0 is the no-effect control and ±100 the full control effect; nearly all actives have a fitted effect of over 45% in size). Conditions: ALDH inhibition qHTS; series mostly up to 45.4 µM.

Results filed as inconclusive are left out. The source made the active and inactive calls. Unless noted, the call rests on the fitted dose curve; in most records, active means well fitted curve in the direction sought with a large enough effect; inconclusive means small, poorly fitted or top-dose-only effect, or another doubt; inactive means no such curve, though single readings can be large; an effect the other way counts as inactive or inconclusive.

Chain of Cellular tumor antigen p53 (Homo sapiens) (P04637 whole entry, looked up): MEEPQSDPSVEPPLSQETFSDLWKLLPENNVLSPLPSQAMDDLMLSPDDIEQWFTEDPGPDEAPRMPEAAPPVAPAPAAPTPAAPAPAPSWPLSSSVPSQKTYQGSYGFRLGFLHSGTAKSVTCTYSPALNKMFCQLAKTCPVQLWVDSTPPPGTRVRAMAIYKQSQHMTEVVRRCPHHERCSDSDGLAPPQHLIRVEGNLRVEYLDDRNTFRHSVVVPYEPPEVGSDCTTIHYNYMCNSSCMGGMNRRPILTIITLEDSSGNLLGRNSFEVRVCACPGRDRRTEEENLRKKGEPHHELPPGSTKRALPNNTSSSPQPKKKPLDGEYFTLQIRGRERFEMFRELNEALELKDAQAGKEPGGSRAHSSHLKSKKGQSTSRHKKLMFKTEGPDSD

Regarding `Nc1ccncc1`, the Potency result in assay [1], in assay [2] and in assay [3] was “inactive” throughout.

In the case of `CC(NC(C)(C)C)C(=O)c1cccc(Cl)c1` (stereo unspecified), the Potency result in [1], in assay [2], in assay [4], in [3], in assay [5] and in assay [6] was “inactive” in each case. Also, the Potency result in [7], in assay [8], in assay [9] and in [10] was “inactive” in each case.

Consider `CC(Cc1ccc(OCC(=O)O)cc1)NCC(O)c1cccc(Cl)c1` (stereo unspecified), for which the Potency entry in assay [1], in assay [2] and in [3] was “inactive” each time.

Take `NN=C(N)N`: the Potency entry in [1], in assay [2], in [3], in [6], in assay [7] and in [8] was “inactive” in each case. Also, the Potency result in assay [11], in assay [9] and in [10] was “inactive” each time.

Take `COC(=O)[C@@H](N)CCCN=C(N)N[N+](=O)[O-]`: the Potency entry in assay [1], in assay [2], in assay [3], in assay [6], in [7] and in [8] was “inactive” each time. Further, the Potency entry in assay [11] and in [10] was “inactive” in each case. Besides, the viability in assay [12] is 109% (inactive).

As to `Cc1c2ccncc2c(C)c2c1[nH]c1ccccc12`, the Potency entry in assay [2] and in [3] was “inactive” each time.

Regarding `COC(=O)C1=CCCN(C)C1`, the Potency result in assay [2] and in assay [3] was “inactive” each time.

Consider `CCCN1CCC[C@@H](c2cccc(O)c2)C1`, for which the Potency entry in assay [1], in assay [2] and in assay [3] was “inactive” throughout.

As to `NC(N)=Nc1ccc2[nH]c3c(c2c1)C[C@@]1(O)[C@H]2Cc4ccc(O)c5c4[C@@]1(CCN2CC1CC1)[C@H]3O5`, in assay [2], the Potency result was “inactive”.

In the case of `Ic1ccccc1CNC1C2CCN(CC2)C1C(c1ccccc1)c1ccccc1` (stereo unspecified), the Potency result in [2] and in assay [3] was “inactive” throughout.

As for `CN1CCc2cccc(Cl)c2CC1`, the Potency result in assay [1], in assay [2] and in [3] was “inactive” each time.

In the case of `CC[C@@]1(O)C(=O)OCc2c1cc1n(c2=O)Cc2cc3ccccc3nc2-1`, the Potency in [1] is 3790 nM (active); in [7], 7.4 nM (active); in assay [8], 5.3 nM (active); in [11], 10.5 nM (active). Also, the Potency result in [2] was “inactive”.

Take `C[N+](C)(C)CC(=O)O`: the Potency result in assay [2] is “inactive”.

`NCC(CC(=O)O)c1ccc(Cl)cc1` (stereo unspecified): the Potency result in assay [2] and in assay [3] was “inactive” throughout.

`CCCCc1ccc(C(=O)O)nc1`: the Potency result in assay [1], in assay [2] and in [3] was “inactive” in each case.

For the compound `CCC1(C2=NCCN2)Cc2ccccc2O1` (stereo unspecified), the Potency entry in assay [2] and in assay [3] was “inactive” throughout.

For `C[N+]1(C)CCN(c2ccccc2)CC1`, in assay [2], the Potency entry is “inactive”.

As for `N[C@@H](Cn1oc(=O)[nH]c1=O)C(=O)O`, the Potency result in assay [2] and in assay [3] was “inactive” throughout.

As for `Cc1ncsc1CCCl`, in assay [2], the Potency entry was “inactive”.

For the compound `C=C(C)[C@H]1CN[C@H](C(=O)O)[C@H]1CC(=O)O`, the Potency entry in assay [2] and in [3] was “inactive” throughout.

For `CC(Cc1ccc(O)cc1)NCC(O)c1cc(O)cc(O)c1` (stereo unspecified), the Potency result in assay [2] and in [3] was “inactive” in each case.

For the compound `COc1ccc(CNC(=O)/C=C/c2ccc3[nH]cc(CCN(C)C)c3c2)cc1`, the Potency entry in assay [1], in assay [2] and in [3] was “inactive” each time.

As for `CC(O)(CS(=O)(=O)c1ccc(F)cc1)C(=O)Nc1ccc(C#N)c(C(F)(F)F)c1` (stereo unspecified), the Potency entry in assay [1], in assay [2], in [4], in assay [3], in assay [5] and in [8] was “inactive” each time. In addition, the Potency entry in assay [11] and in assay [10] was “inactive” throughout. For the same compound, the viability in assay [12] is 92.1% (inactive). Besides, the Potency in [6] is 4.2 nM (active).

On to `C[N+]1(C)CCOC(O)(c2ccc(-c3ccc(C4(O)C[N+](C)(C)CCO4)cc3)cc2)C1` (stereo unspecified), for which the Potency entry in assay [1], in assay [2] and in assay [13] was “inactive” each time. Besides, the Potency in [14] was 12700 nM (active).

In the case of `C[C@@H]1O[C@@H](O[C@H]2C[C@@H](O)[C@]3(CO)[C@H]4[C@H](O)C[C@]5(C)[C@@H](C6=CC(=O)OC6)CC[C@]5(O)[C@@H]4CC[C@]3(O)C2)[C@H](O)[C@H](O)[C@H]1O`, the Potency result in assay [2], in [4], in assay [3] and in assay [5] was “inactive” in each case. For the same compound, the Potency in [12] is 74.2 nM (active); in [6], 66.1 nM (active); in assay [7], 118 nM (active); in [11], 83.3 nM (active); in assay [9] it was 83.3 nM (active).

On to `C[N+](C)(C)CCOC(=O)CBr`, for which the Potency entry in assay [1] and in [2] was “inactive” throughout.

On to `NC(C(=O)O)c1cc(=O)[nH]o1` (stereo unspecified), for which the Potency entry in [1] and in [2] was “inactive” throughout.

Regarding `CCCCCCCCCCCCCC(=O)O[C@@H]1[C@@H](C)[C@@]2(O)[C@@H](C=C(CO)C[C@@]3(O)C(=O)C(C)=C[C@@H]23)C2C(C)(C)[C@@]21OC(C)=O` (stereo partly specified), the Potency result in assay [2] and in assay [3] was “inactive” each time.

As to `NNC(N)=O`, the Potency entry in assay [2] was “inactive”.

For the compound `CC(=O)OCC1=C(C(=O)O)N2C(=O)[C@@H](NC(=O)CCC[C@@H](N)C(=O)O)[C@H]2SC1`, the Potency result in [1], in assay [2] and in assay [3] was “inactive” in each case.

Turning to `CNc1ccc2oc(C[C@H]3O[C@@]4(CC[C@H]3C)O[C@H]([C@H](C)C(=O)c3ccc[nH]3)[C@H](C)C[C@H]4C)nc2c1C(=O)O`, the Potency entry in assay [2] and in [3] was “inactive” throughout.

As to `CC(C)N(CCC(C(N)=O)(c1ccccc1)c1ccccn1)C(C)C` (stereo unspecified), the Potency entry in assay [2], in [4], in assay [3] and in assay [5] was “inactive” each time.

Consider `Cc1cccc(C)c1NC1=NCCCS1`, for which the Potency result in [2] and in [3] was “inactive” each time.

Turning to `CCc1nn2c(=O)cc(C3=CCNCC3)nc2s1`, the Potency result in [13] was “inactive”.

On to `CCCn1c(C)c(C(=O)c2ccc3ccccc3c2)c2ccccc21`, for which the Potency entry in [13], in assay [15], in assay [14] and in assay [16] was “inactive” in each case.

In the case of `CCOc1ccc(CCNC(=O)c2cc3cccnc3n2Cc2cccc(C)n2)cc1OCC`, the Potency result in [17], in assay [4] and in [5] was “inactive” throughout. Further, the activity change, negative = inhibition in [15] was -11.9% [at 0.022 µM] (inactive).

The values are drawn from PubChem BioAssay (NCATS).
